Calls of active or inactive are those of the source. How the calls were made is not given here.

Sequence of Pantothenate synthetase (Mycobacterium tuberculosis (strain ATCC 25618 / H37Rv)) (P9WIL5 whole entry, looked up): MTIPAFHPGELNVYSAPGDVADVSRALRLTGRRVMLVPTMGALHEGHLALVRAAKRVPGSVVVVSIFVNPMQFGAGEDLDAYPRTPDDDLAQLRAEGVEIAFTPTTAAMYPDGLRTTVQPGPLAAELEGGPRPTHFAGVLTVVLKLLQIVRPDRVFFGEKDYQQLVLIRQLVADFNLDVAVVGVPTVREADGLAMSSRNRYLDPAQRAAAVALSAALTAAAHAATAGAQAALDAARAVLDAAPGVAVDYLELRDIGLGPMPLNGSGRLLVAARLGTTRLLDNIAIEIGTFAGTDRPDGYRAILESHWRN

The test concerns the target Pantothenate synthetase (Mycobacterium tuberculosis (strain ATCC 25618 / H37Rv)) (UniProt P9WIL5). The test is described as follows: Recombinant Mtb pantothenate synthetase (PanC) inhibitors, coupled enzyme, confirmatory (AID 375).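 Further: 0% = full reaction with vehicle and 100% = no enzyme background.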 Particulars: coupled enzyme assay; at 10 µM, hits give high values.
`CCc1nnc(NC(=O)COC(=O)CN2C(=O)c3ccccc3C2=O)s1`: the inhibition is 0% (inactive).

With `CC(C)c1ccc(-c2nc(N3CCOCC3)[nH]c(=O)c2C#N)cc1`, the inhibition is 7% (inactive). Turning to `CCCn1c(NCc2cc(C)ccc2O)nc2ccccc21`, the inhibition is 0% (inactive).

Take `Cn1c2c(c(=O)n(C)c1=O)CN(CCCN1CCOCC1)CN2`: the inhibition is 0% (inactive). For `O=C(Nn1c(C2CC2)nc2ccccc2c1=O)c1ccco1`, the inhibition was 0% (inactive). Consider `Cc1occc1C(=O)Nc1ccccc1NC(=O)c1ccoc1C`, for which the inhibition was 3% (inactive). For the compound `CCN(CC(=O)NCc1cccs1)C(=O)c1cc(S(=O)(=O)N2CCOCC2)ccc1C`, the inhibition was 0% (inactive).

For `CC(=O)NC1(c2nnnn2CCOC(=O)Nc2ccc(Cl)cc2)CCCCC1`, the inhibition was 1% (inactive). `CC(=O)Nc1cccc(NC(=O)c2oc3ccccc3c2C)c1`: the inhibition was 0% (inactive). As to `O=C(C1CCCN(S(=O)(=O)c2cccnc2)C1)N1CCN(c2ccccn2)CC1` (stereo not given), the inhibition was 0% (inactive).

`COc1ccc(-n2nc(C(=O)NCC(=O)NCC3CCCO3)c3ccccc3c2=O)cc1` (stereo not given): the inhibition is 0% (inactive). As for `COc1ccccc1NC(=O)c1nnn(CC(=O)Nc2ccccc2)c1N`, the figure is 1% (inactive); as for `Cc1cc(NC(=O)C23CCC(C)(C(=O)O2)C3(C)C)no1` (stereo not given), 1% (inactive). For the compound `O=C(CCC(=O)N(c1cccc(F)c1)C(C(=O)NC1CCCC1)c1ccncc1)Nc1cccnc1` (stereo not given), the inhibition was 0% (inactive). As for `Cc1cc(C)n(-c2nc3c(c(=O)n(Cc4ccc(Cl)c(Cl)c4)c(=O)n3C)n2C)n1`, the inhibition was 1% (inactive). In the case of `CN(C)S(=O)(=O)c1ccc(C(=O)N2CCCC2c2nc3ccccc3s2)cc1` (stereo not given), the inhibition is 0% (inactive). The figure for `Clc1ccc(-n2nnnc2Sc2ncnc3sccc23)cc1` is 0% (inactive). `COC(=O)c1cc(OC)c(OCc2cc(C(=O)OC)oc2C)c(OC)c1`: the inhibition is 2% (inactive). As for `CC1=C(C(=O)NC2CCCC(C)C2C)C2(CCCCC2)OC1=O` (stereo not given), the inhibition is 0% (inactive). In the case of `CCOc1ccc(N(C)S(=O)(=O)c2ccc3[nH]cc(C(=O)NCC4CCCO4)c(=O)c3c2)cc1` (stereo not given), the inhibition was 0% (inactive). For `Cc1ccc2c(c1)NC(=O)C(CC(=O)NC1CCCCC1C)O2` (stereo not given), the inhibition is 11% (inactive). As to `Cc1sc2ncn3ncnc3c2c1C`, the inhibition was 0% (inactive).

Regarding `CC(=O)c1c(NCCc2ccccc2)cc(C)oc1=O`, the inhibition was 0% (inactive). For the compound `O=C(COc1ccc(F)cc1)Nc1ccc(-n2cnnn2)cc1`, the inhibition is 0% (inactive). Turning to `O=C(CSCc1cnn(-c2ccccc2)c1-n1cccc1)NCC1CCCO1` (stereo not given), the inhibition is 4% (inactive).

In the case of `CCCc1cc(=O)oc2cc(C)cc(OC(=O)c3ccco3)c12`, the inhibition was 0% (inactive). As for `CCN1CCCC1CNC(=O)c1cc2c(=O)n(C)c3ccccc3c2n1C` (stereo not given), the figure is 0% (inactive); as for `O=C(C1CCCN(S(=O)(=O)c2cccc3nonc23)C1)N1CCC(Cc2ccccc2)CC1` (stereo not given), 3% (inactive). `O=C(O)COc1ccc2occ(C(=O)c3ccccc3)c2c1`: the inhibition was 0% (inactive). `CCc1c(C)nc(N2CCN(Cc3ccccc3)CC2)[nH]c1=O`: the inhibition was 3% (inactive). On to `N#Cc1nc(COc2ccc(Br)cc2)oc1N1CCCC1`, for which the inhibition is 16% (inactive).

For the compound `CCc1cn([C@H]2C[C@H](O)[C@@H](CO)O2)c(=O)[nH]c1=O`, the inhibition is 0% (inactive). As to `CC(=O)Nc1ccc(NC(=O)c2ccccc2N(C)S(C)(=O)=O)cc1`, the inhibition was 2% (inactive). For the compound `O=C(Nn1cnnc1)C1Cc2ccccc2CN1S(=O)(=O)c1ccc(F)cc1` (stereo not given), the inhibition was 0% (inactive). On to `CCc1cc2c(NCCC(=O)O)nc(C)nc2s1`, for which the inhibition was 1% (inactive). `COC(=O)Nc1nnc(CCc2ccccc2)s1`: the inhibition was 2% (inactive). Regarding `COC(=O)c1ccccc1NC(=O)CSc1nnnn1C1CCCCC1`, the inhibition was 6% (inactive). The figure for `CCOC(=O)CC1(CC(=O)OCC)NC(=O)c2c(C)sc(C(=O)OCC)c2N1` is 1% (inactive); for `Cc1ccc(NC(=O)CSc2nnc(-c3ccccn3)n2C)cc1` it is 1% (inactive); for `Cc1nnc(SCc2ccccc2F)n1NCc1cccs1` it is 3% (inactive).

In general, inhibition refers to the share of the control response that was lost under treatment.

For the origin of these results see PubChem BioAssay.
